Assay results taken from PubChem BioAssay AID504941 (Broad Institute, 2011).
About 170 (14%) of roughly 1,200 compounds were called active. No rule for the calls is given here. These entries were drawn from the full list. Entries with a potency or affinity are not part of this list.

Experiment: twin-arginine translocation blockade, bacterial reporter – cherry-pick, set 2, plate reader, dose response (AID 504941)
Details: E. coli Tat transport reporter; series mostly up to 38 µM

outcome, inactive:
CCOC(=O)c1c(C)[nH]c(C(=O)N(C)Cc2cccc(OC)c2OC)c1C
COc1ccccc1NS(=O)(=O)c1cccc(N=C2N=C(N)c3ccccc32)c1
CC(=O)Nc1sc(NC(=O)c2ccccc2)nc1-c1cccs1
Cc1ccc(/C=N/NC(=O)c2ccc(Cn3cc([N+](=O)[O-])cn3)o2)cc1
O=C(NCc1cccnc1)C(=O)NCC1OCCN1S(=O)(=O)c1ccc(F)cc1 (centres undefined)
COc1ccc(C(=O)OC(C)CN2CCN(C)CC2)cc1 (centres undefined)
Cc1ccc(-n2c(O)c(C=Nc3ccccc3-c3n[nH]c(=S)[nH]c3=O)c3ccccc3c2=O)cc1C
COc1ccc(/C=C(/NC(=O)c2cccc([N+](=O)[O-])c2)C(=O)O)cc1
Cc1cc(NC(=O)c2ccc([N+](=O)[O-])cc2)n(C)n1
O=C(NC(=S)NNC(=O)c1ccccc1O)c1ccccc1
COCC(=O)Nc1nnc(Cc2ccc(OC)cc2)s1
CC(Oc1cccnc1[N+](=O)[O-])C(=O)N1CCc2ccccc21 (centres undefined)
Cc1nc(-c2cccc(S(=O)(=O)N3CCOCC3)c2)cs1
CCN(CC)S(=O)(=O)c1cc(NC(=O)c2ccc(-n3cncn3)c([N+](=O)[O-])c2)ccc1C
COc1ccc(NC(=O)c2ccccc2[N+](=O)[O-])cc1OC
NC(=O)Cn1c(-c2nonc2N)nc2ccccc21
CCCC(=O)Nc1ccc(NC(=O)c2ccccn2)cn1
Cc1onc(-c2c(F)cccc2Cl)c1C(=O)Nc1sc2c(c1C#N)CCC(C(C)(C)C)C2 (centres undefined)
Cc1onc(-c2ccccc2)c1C(=O)Nc1nc(-c2cc(F)ccc2F)cs1
Cc1ccccc1NC(=O)NCCN1C(=O)C2C3C=CC(C3)C2C1=O (centres undefined)
CCOC(=O)c1ccccc1NC(=S)N1CC(C)CC(C)C1 (centres undefined)
CCOC(=O)c1sc(Nc2nc3ccc(OC)cc3s2)cc1C
CCCn1c(N)c(C(=O)CSc2nnnn2-c2ccc(O)cc2)c(=O)n(C)c1=O
COC(=O)/C(=C/c1ccco1)NC(=O)c1ccccc1
O=C1OCCN1C(=O)[C@H]1[C@H](c2ccc(Cl)cc2)C(c2ccccc2)=NN1c1ccccc1
COc1cccc(-c2cc(=O)c3cc(NC(C)=O)ccc3[nH]2)c1
Cc1c(NC2=NC3(CCCCC3)Cc3ccccc32)c(=O)n(-c2ccccc2)n1C
O=C(Nc1cccc(NC(=O)c2cccnc2)c1)c1ccccc1
O=C1CN(S(=O)(=O)c2ccccc2C(F)(F)F)CCN1
CCCOc1cccc(C(=O)Nc2ccc(Br)cc2F)c1
COc1ccc(OC)c(NC(=O)c2cccnc2)c1
Cc1nn(-c2ccccc2)c(C)c1NC(=O)COC(=O)c1ccc(Cl)c(S(N)(=O)=O)c1
CNC(=S)N1CCN(c2c(F)cc3c(=O)c(C(=O)O)cn(C4CC4)c3c2OC)CC1C (centres undefined)
COc1cc(C(=O)Oc2cc(C)cc(C)c2)cc(OC)c1OC
Cc1ccc(C2CC(c3ccccc3)n3ncnc3N2)cc1 (centres undefined)
COc1cc(OC)cc(C(=O)NC2CC(C)(C)NC(C)(C)C2)c1
Cc1ccccc1NC(=O)CCN1CCN(CCO)CC1
CN(Cc1cn[nH]c1-c1ccc(-c2ccccc2)cc1)CC1CCOCC1
Cc1ccc(Cn2c(=O)oc3ccccc32)cc1
O=C(NCc1cccs1)c1cccnc1C(=O)O
COc1cc(/C=C(\C#N)c2nn(CCO)c(N)c2C#N)cc(OC)c1OC
CCN(CC(=O)NCc1ccc(F)cc1)CC(=O)Nc1ccc(S(=O)(=O)N2CCCC2)cc1
CC1CCN(C(=O)C2(NC(=O)Nc3cccc(F)c3)CCCCC2)CC1
O=C(CSc1nc2ccccc2c(=O)n1CCCN1CCOCC1)Nc1ccc2c(c1)OCO2
Cc1nc(SCc2nc3ccccc3[nH]2)c2oc3ccccc3c2n1
Nc1ccc(C(=O)Nc2nc3ccccc3s2)cc1
COCc1cc(C)n(CC(=O)NC(C)c2ccccc2)c(=O)c1C#N (centres undefined)
COc1ccc(S(=O)(=O)Nc2nc3c(s2)CCCC3)cc1
CCCCOCC1CN(c2ccccc2)C(=O)CS1 (centres undefined)
Cc1ccc(NC(=O)COC(=O)CCC(=O)c2cccs2)c(C)c1
Cc1ccc(C)c(NC(=O)CCN2CCc3ccccc3C2)c1
COc1ccc(N(CC(=O)NCc2ccc(Cl)cc2)S(=O)(=O)c2ccccc2[N+](=O)[O-])c(OC)c1
Cc1cc(C)nc(SC(C)C(=O)N/N=C/c2cccs2)n1 (centres undefined)
Cc1ccc(C(=O)c2cnc3ccccc3c2-c2ccccc2)cc1
CC1=NCC(C)c2c1[nH]c1ccccc21 (centres undefined)
Cc1cccc(/C=N/NC(=O)c2cc(C3CC3)nc3ccccc23)n1
O=C(NCc1ccccc1)C(=O)NCC1OCCN1S(=O)(=O)c1ccc([N+](=O)[O-])cc1 (centres undefined)
Cc1noc(C)c1COC(=O)c1cccc(S(=O)(=O)N2CCOCC2)c1
C#CCOCCOCCOCCNc1nc(N2CCN(C(=O)Cn3cc(CC(C)O)nn3)CC2)nc(N2CCN(C(=O)[C@H](CCCCN)n3cc(CCCC)nn3)CC2)n1 (some centres undefined)
COc1cccc(-n2c(SCc3ccccn3)nc3c(c2=O)SCC3)c1
Cc1ccc2cccc(OCC(=O)N3CCc4ccccc43)c2n1
COc1ccc(CCNC(=O)/C=C/c2ccco2)cc1OC
COc1ccccc1N1CCN(c2nc(-c3ccccc3)cc(C(F)(F)F)n2)CC1
Cc1ccccc1OCC(=O)Nc1nnc(-c2ccncc2)s1
NC1C2CN(c3nc4c(cc3F)c(=O)c(C(=O)O)cn4-c3ccc(F)cc3F)CC12 (centres undefined)
CSc1cccc(NC(=O)CN(C)S(=O)(=O)c2cnc[nH]2)c1
O=C(N/C(=C/c1ccccc1)C(=O)N1CCCCC1)c1ccc(Br)o1
COc1ccc(OC)c(C(=O)CSc2nnc(-c3cccs3)o2)c1
COc1cccc(NC(=O)c2ccc3c(SCC(=O)O)c4c(nc3c2)CCCC4)c1
CC(C)OC(=O)c1nn2c(C(F)(F)F)cc(-c3ccco3)nc2c1Cl
O=C(Nc1ccc(Br)cc1)C1CC(O)CN1C(=O)Oc1ccccc1 (centres undefined)
CCOc1ccc(NC(C(=O)Nc2cccc(C(C)=O)c2)c2ccccc2)cc1 (centres undefined)
O=C(NC1CC1)c1ccc(N2CCCCC2)c([N+](=O)[O-])c1
COc1cc2cc(CN(CCO)S(=O)(=O)c3ccccc3Cl)c(=O)[nH]c2cc1OC
